Source: PubChem BioAssay (EPA / NIEHS)
The source made the active and inactive calls. The calls were made as follows: active = hit-call score of the fitted dose curve at least 0.9, where 1 is the maximum; inactive = score below 0.9.

Columns and labels:
[1] = ATG_GRE_CIS: Attagene CIS-FACTORIAL HepG2 Assay for human Glucocorticoid Response Elements (GRE) (AID 2282947); conditions: HepG2 GRE cis-reporter, Attagene multiplex mRNA; actives raise or lower the signal
Procedure, shortened: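 Assay uses human hepatoma HepG2 cells transfected with cis-promoter reporter units, exposed 24 h. mRNA from reporters detected by RT-PCR plus capillary electrophoresis; DMSO serves as negative control and baseline.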

[2] = ATG_ISRE_CIS: Attagene CIS-FACTORIAL HepG2 Assay for human Interferon Regulatory Factor 1 (IRF1) binding to an Interferon-Stimulated Response Element (ISRE) (AID 2282948); conditions: HepG2 ISRE cis-reporter (Attagene), mRNA transcription readout; actives raise or lower the signal
Procedure, shortened: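 Transiently transfected HepG2 cells carrying cis-element reporter units, dosed 24 hours. Reporter mRNA quantified by RT-PCR, fluorescent primer extension, HpaI digestion and capillary electrophoresis. Bidirectional fitting relative to DMSO.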

[3] = ATG_M_32_CIS: Attagene CIS-FACTORIAL HepG2 Assay for M32 Transcription Factor (Internal Marker) (AID 2282949); conditions: HepG2 Attagene cis-factorial M32 reporter, mRNA; actives raise or lower the signal;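 also: background control marker of the multiplexed CIS panel rather than a real target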
Procedure, shortened: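 Following 24 h chemical exposure of HepG2 cells transiently expressing cis-promoter reporter constructs, reporter transcript levels were determined by RT-PCR with fluorescent labelling and capillary electrophoresis, then fitted bidirectionally against DMSO.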

[4] = ATG_M_06_CIS: Attagene CIS-FACTORIAL HepG2 Assay for M06 Transcription Factor (Internal Marker) (AID 2282950); conditions: HepG2 Attagene CIS-FACTORIAL M06 internal marker reporter; actives raise or lower the signal
Procedure, shortened: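 Steps: transfect HepG2 with multiplexed cis-element reporter constructs; dose chemical 24 h; extract RNA with DNase treatment; reverse-transcribe, PCR-amplify, 6-FAM label, HpaI digest; separate fragments by capillary electrophoresis. Activity fitted both directions versus DMSO.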

[5] = molecular target: Hypoxia-inducible factor 1-alpha (Homo sapiens) (UniProt Q16665); test: ATG_HIF1a_CIS: Attagene CIS-FACTORIAL HepG2 Assay for human Hypoxia Inducible Factor 1 (HIF1A) (AID 2282951); conditions: HepG2 Attagene cis-factorial HIF1a reporter transcription; actives raise or lower the signal
Hypoxia-inducible factor 1-alpha (Homo sapiens), sequence (Q16665 whole entry, looked up): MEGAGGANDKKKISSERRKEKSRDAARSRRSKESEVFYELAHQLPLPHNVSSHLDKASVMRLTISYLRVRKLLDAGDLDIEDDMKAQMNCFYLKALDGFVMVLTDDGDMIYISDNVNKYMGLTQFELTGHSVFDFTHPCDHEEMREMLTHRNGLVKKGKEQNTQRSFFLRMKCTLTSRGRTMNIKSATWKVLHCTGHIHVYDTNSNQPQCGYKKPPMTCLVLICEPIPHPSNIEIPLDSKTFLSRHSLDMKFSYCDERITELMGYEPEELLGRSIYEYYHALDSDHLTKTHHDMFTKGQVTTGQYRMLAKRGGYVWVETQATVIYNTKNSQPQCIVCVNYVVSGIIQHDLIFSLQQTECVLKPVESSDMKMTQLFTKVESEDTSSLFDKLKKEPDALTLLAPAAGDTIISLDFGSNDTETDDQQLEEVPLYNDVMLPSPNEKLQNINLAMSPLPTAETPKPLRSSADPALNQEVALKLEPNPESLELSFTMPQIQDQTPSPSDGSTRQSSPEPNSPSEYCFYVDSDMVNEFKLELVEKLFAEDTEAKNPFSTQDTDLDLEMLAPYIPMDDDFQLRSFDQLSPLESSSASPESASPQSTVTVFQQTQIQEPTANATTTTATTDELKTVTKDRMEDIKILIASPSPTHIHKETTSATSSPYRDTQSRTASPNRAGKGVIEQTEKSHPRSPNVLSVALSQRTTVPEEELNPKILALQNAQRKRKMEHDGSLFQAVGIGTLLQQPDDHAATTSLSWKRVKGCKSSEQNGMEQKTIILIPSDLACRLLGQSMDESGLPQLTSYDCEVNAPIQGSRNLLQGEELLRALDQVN
Procedure, shortened: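 Measures endogenous transcription-factor activity through cis-regulated reporter mRNA in HepG2. Cells dosed 24 h; transcripts quantified by RT-PCR with 6-FAM-labelled products separated by capillary electrophoresis; DMSO serves as negative control.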

[6] = molecular target: Hepatocyte nuclear factor 6 (Homo sapiens) (UniProt Q9UBC0); test: ATG_HNF6_CIS: Attagene CIS-FACTORIAL HepG2 Assay for human Hepatocyte Nuclear Factor 6 (HNF6) (AID 2282952); conditions: HepG2 Attagene cis-factorial HNF6 reporter transcription; actives raise or lower the signal
Hepatocyte nuclear factor 6 (Homo sapiens), sequence (Q9UBC0 whole entry, looked up): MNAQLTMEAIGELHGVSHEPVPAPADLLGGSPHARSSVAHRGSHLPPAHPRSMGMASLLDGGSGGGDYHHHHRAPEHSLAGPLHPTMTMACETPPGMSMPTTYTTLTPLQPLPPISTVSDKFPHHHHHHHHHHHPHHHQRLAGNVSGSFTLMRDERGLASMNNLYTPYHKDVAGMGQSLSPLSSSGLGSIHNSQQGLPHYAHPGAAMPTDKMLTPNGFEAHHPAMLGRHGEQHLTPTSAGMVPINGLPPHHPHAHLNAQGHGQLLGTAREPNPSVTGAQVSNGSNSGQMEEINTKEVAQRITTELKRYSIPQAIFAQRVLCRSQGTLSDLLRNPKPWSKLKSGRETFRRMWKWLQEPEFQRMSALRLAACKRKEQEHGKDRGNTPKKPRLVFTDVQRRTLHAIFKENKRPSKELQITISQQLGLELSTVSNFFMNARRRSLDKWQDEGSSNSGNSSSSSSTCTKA
Procedure, shortened: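 Multiplexed mRNA reporter assay in transfected HepG2; 24 h dosing; RT-PCR plus capillary electrophoresis fluorescence; DMSO-referenced bidirectional curve fitting.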

[7] = molecular target: Heat shock factor protein 1 (Homo sapiens) (UniProt Q00613); test: ATG_HSE_CIS: Attagene CIS-FACTORIAL HepG2 Assay for human Heat Shock Transcription Factor 1 (HSE) (AID 2282953); conditions: HepG2 HSE cis-reporter, Attagene RNA transcription; actives raise or lower the signal
Heat shock factor protein 1 (Homo sapiens), sequence (Q00613 whole entry, looked up, the tested form may be a part): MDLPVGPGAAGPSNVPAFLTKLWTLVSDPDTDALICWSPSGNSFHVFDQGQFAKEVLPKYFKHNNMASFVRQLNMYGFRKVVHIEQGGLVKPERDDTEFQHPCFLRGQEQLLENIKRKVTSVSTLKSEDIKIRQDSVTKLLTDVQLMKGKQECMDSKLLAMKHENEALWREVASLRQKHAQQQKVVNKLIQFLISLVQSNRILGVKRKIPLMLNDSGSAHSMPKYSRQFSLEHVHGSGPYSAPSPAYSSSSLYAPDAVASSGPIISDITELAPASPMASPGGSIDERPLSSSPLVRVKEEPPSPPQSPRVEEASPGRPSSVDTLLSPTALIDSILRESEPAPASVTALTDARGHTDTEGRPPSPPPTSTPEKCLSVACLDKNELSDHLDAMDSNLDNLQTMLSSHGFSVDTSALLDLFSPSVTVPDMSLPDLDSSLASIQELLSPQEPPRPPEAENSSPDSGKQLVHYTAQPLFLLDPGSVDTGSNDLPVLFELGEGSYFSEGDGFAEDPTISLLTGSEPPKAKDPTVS
Procedure, shortened: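 Cells were transfected with cis-element-driven reporter constructs, dosed for 24 h, then total RNA was reverse-transcribed and reporter cDNA amplified, FAM-labelled and digested with HpaI. Fragments were resolved by capillary electrophoresis; gain or loss was fitted against DMSO.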

[8] = ATG_MRE_CIS: Attagene CIS-FACTORIAL HepG2 Assay for human Metal Responsive Element (MRE) (AID 2282954); conditions: HepG2 MRE cis-reporter transcription, Attagene multiplex; actives raise or lower the signal
Procedure, shortened: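 After a 24 h chemical exposure, transiently transfected HepG2 cells yield RNA whose reporter sequences are amplified, FAM-labelled and sized by capillary electrophoresis. Curves are fitted bidirectionally relative to DMSO.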

[9] = ATG_PBREM_CIS: Attagene CIS-FACTORIAL HepG2 Assay for human Phenobarbital-responsive Enhancer Module (PBREM) (AID 2282955); conditions: HepG2 PBREM cis-reporter, Attagene multiplexed transcription; actives raise or lower the signal
Procedure, shortened: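 Fluorescence of labelled reporter cDNA fragments, resolved by capillary electrophoresis, gives mRNA induction in transfected HepG2 cells treated for 24 h; DMSO serves as negative control and baseline.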

[10] = molecular target: Paired box protein Pax-6 (Homo sapiens) (UniProt P26367); test: ATG_Pax6_CIS: Attagene CIS-FACTORIAL HepG2 Assay for human Paired Box 6 (PAX6) (AID 2282956); conditions: HepG2 CIS-FACTORIAL PAX6 reporter transcription, RNA readout; actives raise or lower the signal
Paired box protein Pax-6 (Homo sapiens), sequence (P26367 whole entry, looked up): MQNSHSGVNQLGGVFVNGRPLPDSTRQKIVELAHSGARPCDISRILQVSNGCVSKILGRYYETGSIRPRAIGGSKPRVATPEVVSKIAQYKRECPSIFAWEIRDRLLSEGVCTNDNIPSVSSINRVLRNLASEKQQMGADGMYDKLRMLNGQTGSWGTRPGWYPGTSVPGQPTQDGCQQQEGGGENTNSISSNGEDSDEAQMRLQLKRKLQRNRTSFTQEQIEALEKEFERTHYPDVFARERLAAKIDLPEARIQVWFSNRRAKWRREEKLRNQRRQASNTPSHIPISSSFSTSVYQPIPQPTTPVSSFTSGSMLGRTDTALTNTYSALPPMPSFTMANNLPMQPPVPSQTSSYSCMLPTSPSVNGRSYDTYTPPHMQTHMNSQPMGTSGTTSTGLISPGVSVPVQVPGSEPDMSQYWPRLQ
Procedure, shortened: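 HepG2 cells transiently transfected with cis-promoter-driven multiplexed reporter units sensing endogenous transcription factor activity; 24 h chemical exposure. Reporter mRNA quantified by RT-PCR, 6-FAM labelling, HpaI digestion and capillary electrophoresis; bidirectional fit versus DMSO baseline.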

[11] = ATG_PXRE_CIS: Attagene CIS-FACTORIAL HepG2 Assay for human Pregnane X Receptor Element (PXRE) (AID 2282957); conditions: HepG2 Attagene CIS-FACTORIAL PXRE reporter, mRNA; actives raise or lower the signal
Procedure, shortened: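 Cells: HepG2, transiently transfected reporter units under cis promoter control. Exposure: 24 h. Detection: reporter mRNA via RT-PCR/CE fluorescence; bidirectional fitting, DMSO-referenced.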

[12] = ATG_PPRE_CIS: Attagene CIS-FACTORIAL HepG2 Assay for human Peroxisome Proliferator-activated Response Element (PPRE) (AID 2282958); conditions: HepG2 PPRE cis-element reporter, Attagene transcription factor profiling; actives raise or lower the signal
Procedure, shortened: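 Cells are first transfected transiently with the multiplexed reporter library, then dosed for 24 h. Total RNA is reverse-transcribed, amplified, fluorescently end-labeled and HpaI-cut before capillary electrophoresis; activity is fitted bidirectionally against DMSO controls.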

[13] = ATG_RORE_CIS: Attagene CIS-FACTORIAL HepG2 Assay for human RAR-related Orphan Receptor Element (RORE) (AID 2282959); conditions: HepG2 Attagene cis-factorial RORE reporter, mRNA; actives raise or lower the signal
Procedure, shortened: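 Cells were HepG2 carrying transfected cis-regulated reporter constructs, dosed for 24 hours. Total RNA was reverse-transcribed and reporter cDNA amplified, fluorescently labeled and sized by capillary electrophoresis. Activity was fitted bidirectionally relative to DMSO.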

[14] = ATG_Sox_CIS: Attagene CIS-FACTORIAL HepG2 Assay for human SRY-box transcription factor (SOX) (AID 2282960); conditions: HepG2 Attagene cis-factorial SOX reporter, mRNA; actives raise or lower the signal
Procedure, shortened: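 Transient MRTU transfection of HepG2; 24 h compound incubation; TriZol RNA, oligo(dT) RT, PCR, 6-FAM primer extension, HpaI cut, CE. Bidirectional fit, DMSO = baseline.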

[15] = molecular target: Transcription factor Sp1 (Homo sapiens) (UniProt P08047); test: ATG_Sp1_CIS: Attagene CIS-FACTORIAL HepG2 Assay for human Specificity Protein 1 (Sp1) (AID 2282961); conditions: HepG2 Sp1 cis-reporter transcription, actives raise or lower the signal
Transcription factor Sp1 (Homo sapiens), sequence (P08047 whole entry, looked up): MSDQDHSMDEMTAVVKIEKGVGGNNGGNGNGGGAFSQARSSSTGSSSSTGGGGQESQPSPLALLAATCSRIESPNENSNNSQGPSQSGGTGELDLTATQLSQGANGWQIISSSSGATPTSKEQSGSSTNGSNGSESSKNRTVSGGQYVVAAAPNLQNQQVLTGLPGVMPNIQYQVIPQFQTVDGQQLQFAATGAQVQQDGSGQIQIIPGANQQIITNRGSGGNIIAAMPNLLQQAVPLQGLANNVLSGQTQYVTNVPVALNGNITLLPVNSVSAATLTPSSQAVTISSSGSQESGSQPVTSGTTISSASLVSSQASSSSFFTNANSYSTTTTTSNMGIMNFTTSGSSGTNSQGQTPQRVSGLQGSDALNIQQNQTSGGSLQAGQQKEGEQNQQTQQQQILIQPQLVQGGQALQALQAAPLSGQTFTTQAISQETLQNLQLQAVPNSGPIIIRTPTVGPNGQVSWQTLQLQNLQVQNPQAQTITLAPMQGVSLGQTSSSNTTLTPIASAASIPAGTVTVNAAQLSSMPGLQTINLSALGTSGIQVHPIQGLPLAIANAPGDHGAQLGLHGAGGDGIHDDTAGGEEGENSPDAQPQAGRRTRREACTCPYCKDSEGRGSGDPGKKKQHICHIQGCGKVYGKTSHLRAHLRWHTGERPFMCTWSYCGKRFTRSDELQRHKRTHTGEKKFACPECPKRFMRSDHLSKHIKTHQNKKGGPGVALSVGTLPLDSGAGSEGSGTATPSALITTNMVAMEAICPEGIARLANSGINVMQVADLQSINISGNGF
Procedure, shortened: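 Endogenous Sp1 activity was gauged in human liver HepG2 cells bearing transfected reporter units under a cis-regulating promoter. After 24 h dosing, reporter mRNA was quantified by RT-PCR with capillary electrophoresis, and activity fitted bidirectionally versus DMSO.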

[16] = ATG_SREBP_CIS: Attagene CIS-FACTORIAL HepG2 Assay for human Sterol Regulatory Element Binding (SREBP) (AID 2282962); conditions: HepG2 Attagene cis-factorial SREBP reporter, mRNA; actives raise or lower the signal
Procedure, shortened: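 HepG2 cells transiently transfected with multiplexed cis-promoter reporter units sensing endogenous transcription factors; reporter mRNA measured 24 h after dosing by RT-PCR, 6-FAM labeling, HpaI digestion and capillary electrophoresis. Bidirectional fit versus DMSO.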

[17] = molecular target: Signal transducer and activator of transcription 3 (Homo sapiens) (UniProt P40763); test: ATG_STAT3_CIS: Attagene CIS-FACTORIAL HepG2 Assay for human Signal Transducer and Activator of Transcription 3 (STAT3) (AID 2282963); conditions: HepG2, Attagene cis-factorial STAT3 reporter transcription; actives raise or lower the signal
Signal transducer and activator of transcription 3 (Homo sapiens), sequence (P40763 whole entry, looked up): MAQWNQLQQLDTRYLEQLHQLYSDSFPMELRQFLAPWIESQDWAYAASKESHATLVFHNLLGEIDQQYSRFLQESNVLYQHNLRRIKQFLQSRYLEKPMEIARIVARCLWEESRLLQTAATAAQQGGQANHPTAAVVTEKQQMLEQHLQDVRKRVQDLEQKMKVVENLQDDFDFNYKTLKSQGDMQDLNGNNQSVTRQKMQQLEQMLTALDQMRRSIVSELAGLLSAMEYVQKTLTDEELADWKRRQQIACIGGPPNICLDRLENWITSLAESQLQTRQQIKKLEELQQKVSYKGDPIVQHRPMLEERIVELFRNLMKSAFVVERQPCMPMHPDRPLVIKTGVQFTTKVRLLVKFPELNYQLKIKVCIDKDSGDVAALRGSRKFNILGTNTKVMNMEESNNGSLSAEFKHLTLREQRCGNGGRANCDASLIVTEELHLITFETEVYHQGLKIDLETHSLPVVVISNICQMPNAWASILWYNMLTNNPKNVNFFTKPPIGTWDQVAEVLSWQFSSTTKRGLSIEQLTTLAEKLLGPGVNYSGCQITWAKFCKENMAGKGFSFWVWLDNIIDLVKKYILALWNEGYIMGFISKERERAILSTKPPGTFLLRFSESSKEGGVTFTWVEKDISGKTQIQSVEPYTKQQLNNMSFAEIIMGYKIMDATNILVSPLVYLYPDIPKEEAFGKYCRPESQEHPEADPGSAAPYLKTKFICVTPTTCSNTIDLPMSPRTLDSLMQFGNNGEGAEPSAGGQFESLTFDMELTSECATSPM
Procedure, shortened: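 After a 24 h compound incubation, total RNA from MRTU-transfected HepG2 cells was converted to cDNA and reporter sequences PCR-amplified, labelled and profiled by capillary electrophoresis. Gain and loss of signal were referenced to DMSO.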

[18] = ATG_TA_CIS: Attagene CIS-FACTORIAL HepG2 Assay for human TA Basal Promoter (AID 2282964); conditions: HepG2 Attagene CIS-factorial TA basal promoter reporter; actives raise or lower the signal
Procedure, shortened: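 Steps: transfect HepG2 with MRTUs; dose 24 h; isolate RNA, DNase-treat, reverse-transcribe; PCR and FAM-label reporter cDNA; digest with HpaI 2h at 37 C; run capillary electrophoresis. Activity fitted both directions against DMSO.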

[19] = ATG_TCF_b_cat_CIS: Attagene CIS-FACTORIAL HepG2 Assay for human T-Cell-Factor with beta-catenin (TCF/b-cat) (AID 2282965); conditions: HepG2 TCF/beta-catenin cis-reporter transcription, actives raise or lower the signal
Procedure, shortened: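 Measured: reporter mRNA in HepG2 transiently transfected with cis-promoter reporter units, 24 h after chemical addition. Fitting was bidirectional, DMSO as negative control.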

Measured: AC50

Nc1cc(Cl)c(O)c(Cl)c1
inactive: [1] | [3] | [4] | [5] | [6] | [14] | [15] | [17] | [18]
active: [2] 100 µM | [7] 142 µM | [8] 79 µM | [9] 84.9 µM | [10] 136 µM | [11] 24.8 µM | [12] 45.3 µM | [13] 60.2 µM | [16] 130 µM | [19] 64.2 µM

Nc1ccc(S(N)(=O)=O)cc1
not listed: [12] | [13] | [17]
inactive: all other assays above

CCC(=O)OCc1ccccc1
not listed: [9] | [19]
inactive: all other assays above

COc1cc(C)cc(O)c1
active: [11] 20.5 µM
not listed: [12] | [17]
inactive: all other assays above

COCCCOc1ccnc(CS(=O)c2nc3ccccc3[nH]2)c1C (configuration not stated)
active: [7] 152 µM | [8] 106 µM
not listed: [11] | [12]
inactive: all other assays above

FC1(F)C(F)(F)C(F)(F)C2(F)C(F)(C1(F)F)C(F)(F)C(F)(F)C1(F)C(F)(F)C(F)(F)C(F)(F)C(F)(F)C12F (configuration not stated)
active: [11] 37.5 µM
not listed: [13]
inactive: all other assays above

OC1OC[C@@H](O)[C@H](O)[C@H]1O (some centres not stated)
not listed: [11] | [12] | [16] | [18]
inactive: all other assays above

O=C(O)CCSCCC(=O)O
active: [11] 54.3 µM
not listed: [13]
inactive: all other assays above
